Source: PubChem BioAssay
In the library only some 2.8% were active in any assay of this set; here they are far more common.
POLI inh = inhibitors of human DNA polymerase iota; Pol iota fluorescent replication assay, 10 min; Potency, µM (highest dose often 115 µM), for the others: at the top dose activity, negative = inhibition, usual class: inhibitors; AID 588590; hit rate 1% among 390,000; Q9UNA4; note: potency is the fitted concentration of half-maximal effect
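Pol iota at 10 nM preincubated 15 min with compounds at room temperature; reaction started with fluorescent substrate, 50 nM final. Fluorescence read kinetically at 0 and 10 min; buffer-only wells as negative control.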
POLB inh = DNA polymerase beta (human) inhibition; P06746; Pol beta primer extension/strand displacement, fluorescence kinetic; Potency, µM (top dose mostly 114 µM), for the others: at the highest dose activity change, negative = inhibition, most hits filed as inhibitors; hit rate 1.3% among 340,000; AID 485314; note: potency is the fitted concentration of half-maximal effect; % is set by controls: 0 for no effect and ±100 for the full control effect
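Homogeneous kinetic assay of primer extension and strand displacement by 10 nM Pol beta, preincubated 15 min at room temperature with compound before 50 nM substrate (final) was added. Read at 0 and 10 min; four-parameter Hill fit.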
Pol kappa inh = DNA polymerase kappa (human) inhibition; Q9UBT6; purified Pol kappa, fluorescent DNA synthesis assay, 10 min; Potency, µM (top dose mostly 107 µM), for the others: at the highest dose activity, negative = inhibition, usual class: inhibitors; hit rate 0.53% among 400,000; note: potency is the fitted concentration of half-maximal effect; % is set by controls: 0 for no effect and ±100 for the full control effect
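Inhibition of 10 nM Pol kappa is measured by a fluorescent read-out at 0 and 10 min following addition of 50 nM substrate (final), with a 15-min room-temperature compound preincubation.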
Pol eta inh = DNA polymerase eta (human) inhibition. Q9Y253. recombinant Pol eta, fluorescent DNA replication assay. Potency, µM (doses to about 114 µM), inactives show top-dose activity change, negative = inhibition, actives largely listed as inhibitors. hit rate 1.2% among 390,000. AID 588591; note: potency is the fitted concentration of half-maximal effect; % is set by controls: 0 for no effect and ±100 for the full control effect
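Pol eta at 10 nM preincubated with compounds 15 min at room temperature; reaction started with fluorescent substrate (50 nM final) and read kinetically at 0 and 10 min.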
PI5P4K alpha inh = inhibitors of human PI5P4K alpha; P48426; PI5P4Kalpha enzyme, ADP-Glo luminescence, 60 min; hits give low values; max response, %; hit rate 1.2% among 330,000; active = max response of -50% or lower; inconclusive = between -30% and -50%; inactive = -30% or higher; note: value at the top dose of about 77 µM; % is set by controls: 0 for no effect and ±100 for the full control effect
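Human PI5P4Kalpha with substrate in 0.038 M HEPES pH 7.4, 0.28 mM EGTA, 0.1% CHAPS, 5% DMSO; reaction started with 5 microM ATP (final), 60 min at room temperature. ADP formed read by ADP-Glo luminescence.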
WRN inhibitor = WRN helicase (human) inhibition; Q14191; WRN helicase unwinding, fluorescent forked duplex, kinetic; Potency, µM (titrated, usually from 114 µM), for inactives: at the top dose activity change, negative = inhibition, usual class: inhibitors; hit rate 0.46% among 360,000; note: potency is the fitted concentration of half-maximal effect; % is set by controls: 0 for no effect and ±100 for the full control effect; nearly all actives have a fitted effect of over 55% in size
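Enzyme (20 nM final) and test compound sit together 15 min at room temperature before substrate addition. Substrate is a single-forked duplex oligonucleotide (100 nM) labelled with fluorophore and quencher, with 2 mM ATP; helicase unwinding raises red fluorescence, read kinetically.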
An asterisk follows results filed as active; u = inconclusive; x = not tested or not shown; [ ] = remark or other dose. Unless noted, calls come from the whole dose curve; as a rule, active = well fitted curve in the direction sought with a large enough effect; inconclusive = small, poorly fitted or top-dose-only effect, or another doubt; inactive = no such curve, though single readings can be large; an effect the other way counts as inactive or inconclusive.

SMILES	POLI inh	POLB inh	Pol kappa inh	Pol eta inh	PI5P4K alpha inh	WRN inhibitor
O=C(N/N=C/c1c[nH]c2ccccc12)c1ccncc1	113.6%	-11.1%	-7.1%	-18.7%	u	-14.7%
O=C(OCC(=O)N1CCN(C(=O)c2ccco2)CC1)c1ccc(S(=O)(=O)N2CCCCC2)cc1	13.8%	u	-8.9%	-3.9%	2.3	-15.2%
Cc1ccc(Cn2c(C)c(CNCC(C)c3ccccc3)c(C(=O)O)c2C)cc1 (stereo unspecified)	18.3%	24.4%	-9.0%	-19.3%	x	x
Cc1c(Cl)cnc(NC(=O)COC(=O)C2CC2)c1Cl	-13.8%	x	-23.8%	u	-22.6	4.5%[11.6 µM]
CC1CCCC(C)N1C(=O)COC(=O)/C=C/c1ccc(Br)o1 (stereo unspecified)	22.4µM*	x	u	22.4µM*	u	u
CS(=O)(=O)Nc1ccc(C(=O)Nc2ccc(S(=O)(=O)N3CCCC3)cc2)cc1	-2.9%	-19.6%	-14.0%	-11.9%	3.5	-4.6%
CCCCc1cc(-c2n[nH]c(=S)o2)c2ccccc2n1	123.9%	-5.1%	-9.9%	-4.8%	-56.0*	-12.6%
O=C(COC(=O)c1ccc([N+](=O)[O-])s1)Nc1ncc(C(F)(F)F)cc1Cl	u	u	-40.4%	35.5µM*	-26.1	-8.0%[57.1 µM]
Cc1cc(C2C(C#N)=C(N)SC(N)=C2C#N)c(C)s1	u	-2.3%	-26.0%	u	-55.6*	u
CN(C)c1ccc(C=c2c3ccccc3n3c2c2c([n+]3C)CCCC2)cc1	-27.2%	x	-28.3%	u	-4.3	22.4µM*
COc1ccc(CCN2CC(C(=O)NCCc3ccc(C)cc3)CC2=O)cc1OC (stereo unspecified)	79.4µM*	u	u	u	-15.2	-27.5%
O=C(O)c1ccc(COc2ccccc2/C=C2\NC(=O)N(Cc3ccccc3)C2=O)cc1	28.7%	-5.2%	-17.6%	4.7%	-17.2	-13.9%
COC(=O)c1ccccc1NC(=O)c1cc2ncc(Br)cn2n1	u	44.7µM*	-20.3%	7.08µM*	u	-35.5%
COc1ccc(CCN(C)C2CCCN(C(=O)c3sccc3C)C2)cc1OC (stereo unspecified)	107.4%	32.8%	-6.7%	-12.9%	14.3	-6.9%
Cc1ccc(-n2c(O)c(C=Nc3cc(C)on3)c3ccccc3c2=O)c(C)c1	1.7%	u	-15.8%	-11.3%	-0.8	50.1µM*
CCOc1ccc(/C=C/C(=O)c2c(O)cc(C)oc2=O)cc1	u	-4.6%	-8.1%	-12.8%	-5.8	-13.4%
CCN(Cc1cccc(S(=O)(=O)O)c1)c1ccc(C(=C2C=CC(=[N+](CC)Cc3cccc(S(=O)(=O)O)c3)C=C2)c2ccccc2S(=O)(=O)[O-])cc1	u	x	7.94µM*	x	x	x
Cc1onc(-c2ccc(Cl)cc2)c1-c1ccnn1S(=O)(=O)c1cccc(C(F)(F)F)c1	21.7%	15.9%	-1.6%	-7.2%	8.0	-14.2%
CN(C)c1ccc(/C=C(\C#N)C(=O)OCC(=O)N(C)C2CCS(=O)(=O)C2)cc1 (stereo unspecified)	16.2%	x	-0.1%	12.5%	2.3	10.1%
Cc1cccc(N2CCC(N3CCN(C4CCCCC4)C(CCO)C3)CC2)c1C (stereo unspecified)	49.0%	39.8µM*	-1.2%	-1.8%	6.6	0.3%
c1ccc(Cn2c(SCc3nc4ccccc4s3)nnc2-c2ccco2)cc1	22.4µM*	50.1µM*	u	14.1µM*	-73.5*	35.5µM*
COC(=O)CN1C(=O)[C@H]2[C@@H](c3ccc(C)o3)N3C(=O)CN(Cc4ccc(-c5ccccc5)cc4)C(=O)[C@@]3(C)[C@H]2C1=O	-14.9%	34.9%	5.7%	-5.1%	-62.0*	6.8%
COc1ccc(C(=O)O/N=C(\N)c2ccc(Br)cc2)cc1	95.2%	-2.4%	-4.7%	-8.0%	0.6	-2.4%
O=C(/C=C/c1ccccc1)Nc1cccc(S(=O)(=O)Nc2ccccc2F)c1	-6.3%	-27.1%	-19.4%	-9.4%	-60.9*	39.8µM*
COc1cccc(/C=N/Nc2ccc(S(=O)(=O)O)cc2)c1O	20.6%	12.6µM*	-3.8%	-10.8%	x	-7.9%
SMILES	POLI inh	POLB inh	Pol kappa inh	Pol eta inh	PI5P4K alpha inh	WRN inhibitor
CCCCCNC(=O)C(c1cccc2ccccc12)n1c(=O)c(-c2ccco2)nc2ccccc21 (stereo unspecified)	x	x	x	x	-56.6*	-7.4%
CCc1ccccc1NC(=O)CCCn1c(=O)c2cccn2c2ccccc21	44.7%	u	-3.1%	-14.4%	x	x
CCOc1cc(C(=O)OCC(=O)NCc2ccco2)cc(OCC)c1OCC	u	17.8µM*	u	u	u	-12.6%[57.1 µM]
C=CCNC(=O)/C(=C\c1ccc(Br)cc1)NC(=O)c1ccccc1OC	-1.4%	0.141µM*	4.3%	-11.8%	-12.6	-26.7%[57.1 µM]
CN(C)c1ccc(/C=C/c2sc3ccccc3[n+]2Cc2ccccc2)cc1	79.4µM*	x	u	x	x	x
CCN(C(=O)COC(=O)/C(C#N)=C/c1ccc(N(C)C)cc1)C1CCS(=O)(=O)C1 (stereo unspecified)	56.2µM*	x	u	-18.6%	-5.7	u
O=C(CN1CCN(Cc2ccccc2)CC1)Nc1cccc(Cl)c1Cl	x	x	x	-14.7%	19.2	-5.6%
COc1ccc(/C=N/Nc2snc(SC)c2C#N)cc1OC	u	u	-21.6%	-4.7%	-1.0	-12.0%
COc1ccc(S(=O)(=O)NCC(=O)O)cc1C(=O)NC1CCCCC1	-7.1%	-1.8%	-3.9%	-11.9%	-9.4	-12.5%
C=CCn1c(SCC(=O)Nc2c(C)n(C)n(-c3ccccc3)c2=O)nc2scc(-c3ccccc3)c2c1=O	10.5%	2.6%	-19.6%	8.2%	5.0	-9.6%
Cc1cccc(NC(=O)CSc2nc(N)cc(N)n2)c1	30.3%	-0.8%	-0.3%	-14.4%	-6.1	2.2%[57.1 µM]
CCOc1cc(/C=C2\SC(=S)N(NS(=O)(=O)c3ccccc3)C2=O)ccc1O	u	-22.0%	-8.9%	-26.4%	-66.9*	56.2µM*
O=C1C=C(Nc2ccccc2)c2ccccc2C1=O	22.4µM*	-2.2%	2.1%	u	0.0	3.4%[11.6 µM]
CN(C)S(=O)(=O)c1cccc(-c2nn(-c3ccccc3)cc2/C=C(\C#N)c2nc3ccccc3[nH]2)c1	29.9%	-11.0%	-19.3%	-17.8%	-5.1	-16.6%
